The values below come from PubChem BioAssay AID434989 (The Scripps Research Institute Molecular Screening Center, 2010).

Screen size: about 330,000 compounds; about 1,400 (0.42%) were called active.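 The calls were made as follows: active = inhibition above its plate's threshold, mean inhibition of all tested compounds on the plate plus 3 SD (cut at about 37% in these data); inactive = the rest.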 Only a selection was taken, and actives are over-represented in it overall.

The target in the assay is Orexin/Hypocretin receptor type 1 (Homo sapiens) (UniProt O43613). Description: OX1R (HCRTR1) antagonists, primary screen, fluorescence, CHO/OX1R cells, Fluo-8 calcium, orexin A (AID 434989).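 Also: 0% = orexin A challenge wells and 100% = SB-334867-A antagonist wells.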 To be noted: Fluo-8 calcium fluorescence, at 5 µM, stronger effect = higher value.
Chain of Orexin/Hypocretin receptor type 1 (Homo sapiens) (O43613 whole entry, looked up): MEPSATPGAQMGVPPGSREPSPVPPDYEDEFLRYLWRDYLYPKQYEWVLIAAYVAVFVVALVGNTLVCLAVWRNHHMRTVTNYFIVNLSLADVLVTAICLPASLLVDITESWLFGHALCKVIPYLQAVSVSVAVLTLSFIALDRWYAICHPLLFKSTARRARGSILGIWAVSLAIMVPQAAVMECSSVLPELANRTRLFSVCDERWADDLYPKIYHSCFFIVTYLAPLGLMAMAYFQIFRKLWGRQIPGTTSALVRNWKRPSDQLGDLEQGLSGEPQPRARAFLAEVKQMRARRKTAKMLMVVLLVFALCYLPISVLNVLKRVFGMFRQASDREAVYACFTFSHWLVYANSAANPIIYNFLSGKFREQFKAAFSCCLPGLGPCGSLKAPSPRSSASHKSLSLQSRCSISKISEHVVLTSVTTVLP
In general, inhibition refers to the drop in the measured response relative to a control, in per cent. As for `Cn1nccc1C(=O)NC1CCCc2c1cnn2-c1ccccc1F` (stereo unspecified), the inhibition is 8.33% (inactive).

As to `CCN(CC)S(=O)(=O)c1ccc(N2CCCC2)c(NC(=O)c2ccc([N+](=O)[O-])o2)c1`, the inhibition was 25.1% (inactive).

Take `C=CCOc1cccc(C2C(C(=O)c3ccc(C)o3)=C(O)C(=O)N2c2nnc(C)s2)c1` (stereo unspecified): the inhibition is 51% (active).

Turning to `O=C(O)c1ccc2c3c(cccc13)C(=O)N(OS(=O)(=O)c1ccccc1)C2=O`, the inhibition was -7.84% (inactive).

Take `COc1ccc2sc(-c3ccc(N(C)C)cc3)c(-c3ccc4cc[nH]c4c3)c2c1`: the inhibition is 1.84% (inactive).

Turning to `COc1ccc(CNC(=O)COC(=O)c2sccc2C)cc1OC`, the inhibition is -11.2% (inactive).

On to `O=C(NC(Nc1nc2ccc([N+](=O)[O-])cc2s1)(C(F)(F)F)C(F)(F)F)c1ccccc1`, for which the inhibition is 59.4% (active).

For `CC(=O)Nc1ccc(S(=O)(=O)NCC(=O)OCC(=O)c2ccc[nH]2)cc1`, the inhibition is -2.13% (inactive).

For the compound `O=[N+]([O-])c1c(NCCO)cc(Sc2nc3ccccc3s2)c2nonc12`, the inhibition is 59.3% (active).

As for `O=C(CC1SCCNC1=O)Nc1ccc(Cl)c(Cl)c1` (stereo unspecified), the inhibition is -14.2% (inactive).

On to `O=C(Cn1ccc2cc(S(=O)(=O)N3CCCC3)ccc21)NCc1ccccc1`, for which the inhibition is -25.5% (inactive).

On to `C=CC[C@@H](Cc1ccc(F)cc1)C(=O)OC[C@H]1CCCN1C(=O)[C@H](CC=C)CC(=O)N(CCO)Cc1ccccc1`, for which the inhibition was 24.4% (inactive).

For the compound `CC(C#N)OC(=O)c1cccnc1SCC(=O)Nc1ccc2c(c1)OCO2` (stereo unspecified), the inhibition is -1.89% (inactive).

For `CC(Sc1nncn1C)C(=O)NCCC1=CCCCC1` (stereo unspecified), the inhibition is -6.11% (inactive).

Regarding `COc1ccc2sc(-c3ccc(N(C)C)cc3)c(C#CCO)c2c1`, the inhibition is 61% (active).

On to `CC(=O)N1CCCc2cc(S(=O)(=O)N3CCCC(C(=O)NCc4ccc(Cl)cc4)C3)ccc21` (stereo unspecified), for which the inhibition is -22.5% (inactive).

With `COc1cc(NS(=O)(=O)c2ccc(NC(C)=O)cc2)cc(OC)c1`, the inhibition was 9.3% (inactive).

Consider `O=c1c2ccccc2nc2n1C(CSCc1ccccc1)CS2` (stereo unspecified), for which the inhibition was -3.31% (inactive).

With `COc1ccc(Nc2oc(-c3ccccc3Cl)nc2C#N)cc1`, the inhibition was -16.2% (inactive).

Take `NC(N)=N/N=C/c1ccc(OCc2ccc(Cl)cc2Cl)cc1`: the inhibition was 60% (active).

For the compound `COc1ccc(C2=Nn3c(nnc3-c3ccccc3OC)SC2)cc1OC1CCCC1`, the inhibition was -19.5% (inactive).

For the compound `CCOc1ccc(N2CC(C(=O)NCCN3C(=O)S/C(=C\c4cccnc4)C3=O)CC2=O)cc1` (stereo unspecified), the inhibition is -17.9% (inactive).

As for `COc1ccc(CNC(=O)COC(=O)C(CCSC)N2C(=O)c3ccccc3C2=O)cc1` (stereo unspecified), the inhibition was -29.7% (inactive).

Regarding `O=c1c2ccccc2nc2n1C(CSc1ccc(F)cc1)CN2` (stereo unspecified), the inhibition was -5.98% (inactive).

For `CCn1nnc2cc(C(=O)Nc3ccc(C(=O)OC(C)C)cc3)ccc21`, the inhibition is -14.8% (inactive).

Regarding `Cc1ccc(S(=O)(=O)N(C)c2ccc(OCC(=O)OCc3ccc(C#N)cc3)cc2)cc1`, the inhibition was 0.88% (inactive).

Turning to `CCn1c(COc2cccc(OC)c2)nnc1SCC(=O)N1CCOCC1`, the inhibition is -6.58% (inactive).

As for `CC1CCCCC1NC(=O)Cn1c(=O)cnc2ccccc21` (stereo unspecified), the inhibition is -6.73% (inactive).

With `COc1cccc(/C=N/NC(=O)c2[nH]nc3c2CCc2ccccc2-3)c1O`, the inhibition was 38.6% (active).

`CCOC(=O)[C@H]1[C@H]2COc3ccccc3[C@@H]2N2C(=O)CN(Cc3ccccc3)C(=O)[C@@]12C`: the inhibition is -30.6% (inactive).

Turning to `C[C@H](CO)N1C[C@H](C)[C@@H](CN(C)Cc2ccc(-c3ccccc3)cc2)Oc2ccc(NC(=O)Cn3cnnn3)cc2C1=O`, the inhibition is -7.92% (inactive).

Take `COc1ccccc1CNC(=O)C1CCCN(S(=O)(=O)c2cccc3cccnc23)C1` (stereo unspecified): the inhibition is 79.2% (active).

Regarding `Cc1cccc(OCC(=O)NC(=S)Nc2ccccc2N2CCOCC2)c1`, the inhibition is -22.4% (inactive).

Consider `Cc1nn(-c2ccccc2)nc1C(=O)OCC(=O)N1CCCCC1C` (stereo unspecified), for which the inhibition was -14.9% (inactive).

With `CCCCNC(=O)C(C)N(CCN(C)C)C(=O)CCCN1C(=O)NC(c2ccc(Cl)cc2)C(C(=O)OCc2ccccc2)=C1C` (stereo unspecified), the inhibition was -28.8% (inactive).

As to `CCOC(=O)C1CCCN(C(=O)CSc2nnc3nc(C)cc(C)n23)C1` (stereo unspecified), the inhibition was -14.2% (inactive).

Turning to `CC(NC(=O)COC(=O)CCC(=O)c1ccc(Cl)cc1)c1ccccc1` (stereo unspecified), the inhibition is -2.79% (inactive).

In the case of `O=C(N/N=C/c1sc(N2CCCCC2)nc1-c1cccs1)c1cccnc1`, the inhibition was 44.9% (active).

For the compound `Oc1ccc2ccccc2c1N=Nc1nccs1`, the inhibition is 61% (active).

Regarding `CC(C)(C)OC(=O)C1=C(CO)CS[C@@H]2[C@H](NC(=O)Cc3ccccc3)C(=O)N12`, the inhibition was 1.11% (inactive).

On to `Cc1ccc(NC(=O)COc2ccc(-n3ccnc3)cc2)cc1Cl`, for which the inhibition was 49.1% (active).

Take `CCOC(=O)/C=c1\s/c(=C\c2ccc(C#N)cc2)c(=O)n1CC(=O)Nc1cccc(C)c1C`: the inhibition is 1.96% (inactive).

`NCCN1CCN2C(=O)CN(C(=O)c3ccccc3)CC12` (stereo unspecified): the inhibition was 3.19% (inactive).

Turning to `Cc1cc(C(=O)NC2CCCc3c2cnn3-c2cccc(C)c2C)c(C)o1` (stereo unspecified), the inhibition is 26.6% (inactive).

Regarding `Cc1noc(C)c1NC(=O)Nc1ccc2c(c1)C(=O)N([C@H](C)CO)C[C@H](C)[C@@H](CN(C)C(=O)Nc1ccccc1)O2`, the inhibition is -4.54% (inactive).

Take `CCCCCCCCCCOC(=O)Cn1c(COc2cccc(OC)c2)[n+](C)c2ccccc21`: the inhibition was 41.4% (active).

As to `CCn1c(=S)[nH]c2cc(S(=O)(=O)N3CCOCC3)ccc21`, the inhibition was -24.1% (inactive).

Take `COc1cc(OC)cc(C(=O)N[C@H](C(=O)OCC(=O)NC(C)c2ccccc2)C(C)C)c1` (stereo partly specified): the inhibition is 59% (active).

`O=C1NC(Cc2ccc(O)cc2)c2nc3ccc(Cl)cc3c(=O)n2-c2ccccc21` (stereo unspecified): the inhibition is -10% (inactive).

Regarding `CSc1ccc(NC(=O)/C=C/C(=O)O)cc1`, the inhibition was -13% (inactive).

On to `C[C@]12c3[nH]c4ccc(Cl)cc4c3CCN1C(=O)[C@@H](CC(=O)NCCCn1ccnc1)C[C@@H]2C(=O)N1CCOCC1`, for which the inhibition was -3.04% (inactive).

Regarding `N#CC(=C1CCCC1)c1nc(-c2ccc(Cl)cc2)cs1`, the inhibition is -23.8% (inactive).

For the compound `Cc1ccc(C)c(S(=O)(=O)N2CCN(c3ncnc4sccc34)CC2)c1`, the inhibition is 51.7% (active).

Turning to `O=C(Nc1cccc2cccnc12)c1cccc(Cl)c1`, the inhibition is -10.3% (inactive).

On to `C#CCOCCOCCOCCNc1nc(N2CCN(C(=O)[C@H](CO)n3cc([C@@H](N)C(C)C)nn3)CC2)nc(N2CCN(C(=O)[C@H](CCC(=O)O)n3cc([C@@H](N)[C@H](C)CC)nn3)CC2)n1`, for which the inhibition is 0.47% (inactive).

Turning to `O=C(COC(=O)c1ccccn1)NNC(=O)c1ccc(Br)cc1`, the inhibition is -3.43% (inactive).

`O=C1[C@@H](c2ccccc2)[C@@H](c2ccccc2)N1c1cccnc1`: the inhibition was 42.8% (inactive).

For the compound `CCN(CC)C(=O)[C@H]1CC(CC(=O)NCc2ccco2)C(=O)N2CCc3c([nH]c4ccccc34)[C@]12C` (stereo partly specified), the inhibition was -11.1% (inactive).

Turning to `COc1cccc(C(=O)NC(=O)Nc2nc(C)cc(C(F)(F)F)n2)c1`, the inhibition was 43.9% (active).

As for `CC(=O)c1ccc(-c2ccc(Cn3c(C)nc4cc(N)c(C)nc43)cc2)cc1`, the inhibition was -25.1% (inactive).

Take `CCNC(=S)N1CCN(S(=O)(=O)c2ccc(Cl)s2)CC1`: the inhibition is -8.33% (inactive).

For `O=C(COc1ccc(Cl)cc1)NC(=S)Nc1ccccc1N1CCOCC1`, the inhibition is -46.4% (inactive).

Consider `CN(C)C(=O)CCc1ccc2c3c([nH]c2c1)[C@]1(CCC2CCCC2)[C@@H](C(=O)N2CCOCC2)C[C@H](CC(=O)NCc2ccco2)C(=O)N1CC3`, for which the inhibition was -19.7% (inactive).

As to `COc1cc(OC)cc(C(=O)NC(C(=O)N2CCC2)C(C)C)c1` (stereo unspecified), the inhibition was -9.6% (inactive).

In the case of `Cc1ccc(S(=O)(=O)N2CCN(c3ncnc4ccccc34)CC2)cc1`, the inhibition was 38.9% (inactive).

Consider `O=C(O)c1ccccc1CSc1nc2ccccc2s1`, for which the inhibition is -10.9% (inactive).

For `COC(=O)Cn1cc(/C=C/[N+](=O)[O-])c2ccccc21`, the inhibition is -4.68% (inactive).

Regarding `CCc1ccccc1OCC(=O)Nc1ccc(C)c(S(=O)(=O)N2CCCCCC2)c1`, the inhibition is 71.1% (active).

In the case of `O=C(NC(Cc1ccccc1)C(=O)N1CCCC(C(F)(F)F)C1)c1ccccc1` (stereo unspecified), the inhibition is -34.6% (inactive).

As for `COc1ccc(NC(=O)/C(Cl)=C(/Cl)S(=O)Cc2ccc(C)cc2)cn1` (stereo unspecified), the inhibition is 47.5% (active).

Regarding `CCNC(=O)N(CC)C[C@H]1N[C@@](CC)(C(=O)OC)[C@H]2C(=O)N(Cc3ccccc3)C(=O)[C@@H]12`, the inhibition was 4.29% (inactive).

As for `CC(C)COc1ccc(C(=O)NNC(=O)CCC(=O)c2cccs2)cc1`, the inhibition is -18.4% (inactive).

As for `Fc1ccc2[nH]c3c(N4CCSCC4)ncnc3c2c1`, the inhibition was 52.4% (active).

For the compound `Cc1cccc(C(=O)N[C@H](C(=O)NCc2cccs2)C(C)C)c1`, the inhibition is -7.31% (inactive).

As for `CN(C(=O)COC(=O)Cc1ccccc1[N+](=O)[O-])C1CCS(=O)(=O)C1` (stereo unspecified), the inhibition was 1.38% (inactive).

With `Cc1ccc(S(=O)(=O)Nc2ccc3c(c2)C(=O)N([C@H](C)CO)C[C@@H](C)[C@@H](CN(C)C(=O)Nc2cccc4ccccc24)O3)cc1`, the inhibition was 1.83% (inactive).

For `COc1ccc(N2C(=O)c3cccc4cccc(c34)C2=O)nn1`, the inhibition was -17.9% (inactive).

For `COc1ccc(CN2C(CC(=O)Nc3cccnc3)c3ccc(C(F)(F)F)cc3S2(=O)=O)cc1` (stereo unspecified), the inhibition is -16.2% (inactive).

For `CC[C@]12c3[nH]c4ccc(Cl)cc4c3CCN1C(=O)[C@@H](CC(=O)NCCCOC)C[C@@H]2C(=O)N1CCN(C(=O)c2ccco2)CC1`, the inhibition is -0.28% (inactive).

As for `COc1cc(/C=C/C(=O)OCC(=O)NC2CC2)cc(OC)c1OC`, the inhibition is -7.25% (inactive).

`C=CCn1c(SCC(=O)Nc2nc3ccccc3s2)nnc1-c1ccccc1O`: the inhibition was 68% (active).
